# Source: PubChem (several laboratories)
# PAX8 reporter: lowers PAX8-driven luciferase in RMG-I cells; RMG-I TPO-luciferase reporter, SteadyGlo, 24 h; inhibition, % at 12.6 µM; 360,000 tested, 1.2% active; AID 652154;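 active means mean replicate inhibition at least 60% with every replicate also reaching 60%; inconclusive means only one of the two criteria is met; inactive means mean below 60% and not all replicates reaching 60%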;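 further: luciferase light reporting Pax8 driven TPO promoter activity; plate controls were median of neutral control wells for no effect and mitoxantrone controls for full effect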
# HIV Env fusion: blocks HIV Env-driven cell-cell fusion | HeLa-JRFL Env/CEM21 cell fusion, luciferase | inhibition, % at 12.3 µM | 360,000 tested, 1.1% active;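 active means mean replicate inhibition score of at least 50 and every replicate individually at or above 50; inconclusive means only one of the two criteria met; inactive means mean below 50 and not all replicates reaching 50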;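 further: 0% = plate neutral controls and 100% = maraviroc near 300 nM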
# F508del corr: correctors of CFTR F508del function in bronchial epithelial cells. CFBE cells, YFP halide quenching; stimulated with forskolin plus potentiator P3; % fluorescence drop versus neutral controls. activity (quench increase), % at 7.58 µM. 350,000 tested, 0.36% active. AID 720511;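 active means mean added fluorescence quench of at least 8% versus neutral control, with both replicates also reaching 8%; inconclusive means only one of the mean or replicate conditions met; inactive means mean below 8% and not both replicates reaching 8%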;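 further: cells transiently co-express mutant CFTR-F508del with the halide-sensitive YFP; corrector assay measuring rescue of mutant channel to the surface after 24 h compound exposure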
# FXN GAA850 act: increases GAA850 frataxin promoter reporter activity; 360,000 tested, 0.56% active; HEK293 lucGAA850 FXN promoter luciferase reporter, 24 h; percent of 10 µM SAHA response; AID 540364; activation, % at 6 µM;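 active means activation above the average of all compounds screened plus 3 SD, cutoff fixed separately per campaign, cut at about 7.5% in these data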;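 further: 0% = DMSO wells and 100% = 10 µM SAHA wells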
# EWS-Fli block: blocks EWS/Fli oncoprotein-driven transcription; A673 NR0B1-luciferase reporter, viability-normalised; inhibition, % at 12.6 µM; 350,000 tested, 0.67% active; AID 651661;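 active means mean inhibition of at least 50% after viability correction, with every replicate also passing that limit; inconclusive means mean reaches 50% but only one of two replicates passes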;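 further: firefly luciferase signal divided by Alamar Blue viability fluorescence both relative to DMSO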
# Numbers without * were called inactive; i = inactive; ? = inconclusive; · = no result given; [ ] = remark or other dose. Compounds with a hit are over-represented: about 2.5% of the library has one in this group of screens.
SMILES,PAX8 reporter,HIV Env fusion,F508del corr,FXN GAA850 act,EWS-Fli block
CCN(CC)C(=O)CCCOc1ccc(Cl)cc1Cl,·,-199,·,5,·
C[C@@H]1CCCCO[C@@H](CN(C)Cc2ccc(C(F)(F)F)cc2)[C@H](C)CN([C@H](C)CO)C(=O)c2cc(NC(=O)Nc3ccc(C(F)(F)F)cc3)ccc2O1,69*,70*[16.7 µM],2,·,0
C[C@@H]1CCCCO[C@@H](CN(C)Cc2ccc(C(F)(F)F)cc2)[C@H](C)CN([C@@H](C)CO)C(=O)c2cc(NS(=O)(=O)c3ccc(Cl)cc3)ccc2O1,103*,3[16.7 µM],4,·,18
COc1ccc(CN(C)C[C@H]2OCCCC[C@H](C)Oc3ccc(NS(=O)(=O)c4ccc(OC)cc4)cc3C(=O)N([C@H](C)CO)C[C@H]2C)cc1,-4,-76[16.7 µM],0,·,4
C=CCNC(=O)[C@H]1[C@@H]2C(=O)O[C@@H](c3ccccc3)[C@@H](c3ccccc3)N2[C@@H](c2ccccc2OCCO)[C@]12C(=O)Nc1ccc(C#CCC(C(=O)OC)C(=O)OC)cc12,·,-21[16.7 µM],2,·,54*
COc1cccc(S(=O)(=O)N[C@@H]2C=C[C@@H](CC(=O)NCc3ccccc3)O[C@H]2CO)c1,-19,0[16.7 µM],2,·,-6
O=C(NCc1cccs1)c1cc(-c2ccccc2)nn1CC1CC(c2cccc([N+](=O)[O-])c2)=NO1 (centres undefined),3,35,8.6*,-1,9
O=C(/C=C/C(Cl)(Cl)Cl)Nc1ccc(Cl)cc1,51,-5,-1,1,53*
COc1ccc(NC(=O)C2(C)Cc3c(-c4ccc(NC(C)=O)cc4)ccnc3O2)cn1 (centres undefined),11,-14,2,-3,-5
O=C(O)CCSc1nc2ccccc2s1,·,78*,·,-11,·
C#CCOc1ccc(C2C3=C(COC3=O)Nc3cc4c(cc32)OCO4)cc1OC (centres undefined),86*,-184,-7,-1,58*
Cc1noc(C)c1COc1cccc(C(=O)NCCc2c[nH]c3ccccc23)c1,13,-18,4,-6,55*
CCCCCCCCN1C(=O)[C@@H](CC(=O)NCc2cccc3ccccc23)C[C@@]2(C(=O)OC)C1=C[C@H](C(C)(C)C)O[C@@H]2C,37,63*,-5,·,24
O=C(CSc1nnc(-c2ccc(Br)cc2)o1)Nc1cccc2ccccc12,·,·,-2,3,-29
O=C(C[C@@H]1CC[C@H]2[C@@H](COC[C@@H](O)CN2CC2CCCCC2)O1)NCc1ccc(F)cc1,-23,0[16.7 µM],0,·,70*
O=C(/C=C/c1ccccc1)NCc1ccc2c(c1)OCO2,4,4,0,2,-24
COC(=O)[C@]12C[C@H](CC(=O)NCc3cccc(C(F)(F)F)c3)C(=O)N(CCc3ccc(OC)c(OC)c3)C1=C[C@H](C(C)(C)C)O[C@@H]2C,27,-10,0,·,17
CCN(CC)C1=CC(=[N+]2CCCC2)CC(C)(C)C1,7,?,·,-1,·
C[C@H](CO)N1C[C@H](C)[C@H](CN(C)Cc2ccncc2)Oc2ccc(NS(=O)(=O)c3ccc(Cl)cc3)cc2CC1=O,11,·,-2,·,-1
COc1ccc2c(c1)/C(=C/c1cc(OC)c(OC)c(OC)c1)C(=O)N2,33,16,13*,-1,63*
COCC(=O)N1CC2(C1)[C@H](c1ccc(-c3ccc(F)cc3)cc1)[C@@H](CO)N2C(C)=O,·,·,-2,·,-7
CCOc1ccccc1NC(=O)CC1SC(=N)N(c2ccccc2)C1=O (centres undefined),-12,7,15*,·,9
CC(C)CC#Cc1ccc2c(c1)O[C@@H](CN(C)Cc1ccc(F)cc1)[C@H](C)CN([C@@H](C)CO)S2(=O)=O,28,-16[16.7 µM],2,·,31
C[C@@H]1CN([C@H](C)CO)C(=O)c2cc(NS(=O)(=O)c3ccc(Cl)cc3)ccc2O[C@H]1CN(C)Cc1ccc(C(=O)Nc2ccccc2N)cc1,20,·,0,·,33
COc1cccc(-c2cn(CC[C@@H]3CC[C@H](NC(C)=O)[C@@H](CO)O3)nn2)c1,-2,-5[16.7 µM],-2,·,-8
SMILES,PAX8 reporter,HIV Env fusion,F508del corr,FXN GAA850 act,EWS-Fli block
O=C(N/N=C/c1cc(O)ccc1Br)c1cccnc1,72*,8,5,-6,10
Cc1ccc2cc(C(c3nnnn3C(C)(C)C)N3CCCCCC3)c(=O)[nH]c2c1 (centres undefined),·,·,·,4,·
COc1ccccc1-c1ccc2c(c1)[C@H]1[C@H](CCN1S(=O)(=O)c1cccc(C)c1)[C@H](CO)N2,·,-38[16.7 µM],0,·,-26
O=S1(=O)c2ccc(Br)cc2N2CCC[C@@H]2CN1C1CC1,23,·,0,1,2
O=[N+]([O-])c1ccc(-c2nc(C(Cl)Cl)c3ccccc3n2)cc1,3,74*,-2,-1,67*
CC1(C(=O)Nc2ccc3c(c2)OCO3)Cc2c(-c3ccccc3)ccnc2O1 (centres undefined),2,10,3,2,9
COc1cccc(-c2ccc3c(c2)[C@@H]2[C@@H](CCN2S(=O)(=O)c2ccccc2F)[C@H](CO)N3C)c1,-3,·,-1,·,-8
O=C(Nc1cc(F)ccc1F)N[C@@H]1CC[C@H](CCNC(=O)c2cnccn2)O[C@@H]1CO,-2,7[16.7 µM],1,·,3
CC1CN(c2ncc(/C=N/NC(=O)c3ccccc3O)s2)CC(C)O1 (centres undefined),-15,20,0,2,4
Cc1nn(C)cc1NC(=O)C[C@H]1CC[C@@H]2[C@H](COc3ccc(NC(=O)C4CCC4)cc3C(=O)N2C)O1,9,-4[16.7 µM],4,·,1
CCOC(=O)c1[nH]c2ccccc2c1N=CN(C)C,·,·,·,1,·
O=C(N/N=C/c1ccc[nH]1)c1ccc(COc2cccc3cccnc23)cc1,79*,71*,-1,-7,23
COc1cc(OC)nc(-n2ncc(Br)c(Br)c2=O)n1,108*,-87,·,-15,48
CO[C@@H]1CN(C)C(=O)c2ccc(NC(C)=O)cc2OC[C@H](C)N(C(=O)CN(C)C)C[C@@H]1C,-16,5[16.7 µM],-3,·,2
CCCCCc1c(-c2ccc(OC)cc2)ncn1CCc1ccccc1OC,56,62*,2,·,42
Cc1ccc(C(=O)N/N=C/c2ccc([N+](=O)[O-])s2)cc1,·,·,·,-15,·
Cn1nnnc1Sc1ncnc2scc(-c3ccccc3Br)c12,83*,-5,-7,0,3
COc1ccccc1C(=O)Nc1ccc2c(c1)nc(CCNC(=O)c1ccccc1)n2C,-4,-8,-1,-4,65*
C[C@@H]1CN([C@H](C)CO)C(=O)c2cc(NC(=O)Nc3ccc(F)cc3)ccc2O[C@@H](C)CCCCO[C@H]1CN(C)S(=O)(=O)c1ccc(Cl)cc1,76*,22[16.7 µM],-4,·,-15
C[C@@H]1CCCCO[C@H](CN(C)C(=O)Nc2cccc3ccccc23)[C@H](C)CN([C@H](C)CO)C(=O)c2cc(NC(=O)Cc3ccccc3)ccc2O1,9,·,3,·,-1
COc1cc(C2C3=C(COC3=O)Oc3cc4c(cc32)OCO4)cc(OC)c1OC(C)=O (centres undefined),80*,37,-1,-4,55*
COc1ccccc1NC(=O)N[C@H]1CC[C@H](CC(=O)N[C@@H](C)c2ccccc2)O[C@@H]1CO,3,1[16.7 µM],-4,·,5
CCOc1ccc(NC(=O)c2cnccn2)cc1,·,·,·,0,·
CO[C@H]1CN(C)C(=O)c2cc(NS(C)(=O)=O)ccc2OC[C@H](C)NC[C@H]1C,·,·,0,·,·
C/C=C1\COC(C(=O)NCc2cccc(OC)c2OC)(C(F)(F)F)C=C1C=C1CCCCC1 (centres undefined),16,71*,0,0,19
CN(C)c1ccc2c(c1)[C@H]1C[C@@H](CC(=O)NCc3ccc(Oc4ccccc4)cc3)O[C@@H](CO)[C@H]1O2,24,11[16.7 µM],2,·,18
